Hits are enriched below; roughly 13% of the tested compounds scored in any of these assays.
USP8 block – inhibitors of human USP8 deubiquitinase; P40818; purified USP8, Ub-rhodamine cleavage fluorescence, 30 min; inhibition, % at 20 µM; 47,000 tested, 4.2% active; AID 1645853
USP10 inh – human USP10 deubiquitinase inhibition; purified USP10, Ub-rhodamine fluorescence, 60 min; AID 1645856; inhibition, % at 20 µM; 47,000 tested, 1.1% active
OTUD3 inh – inhibitors of human OTUD3 deubiquitinase; Q5T2D3; purified OTUD3, Ub-rhodamine fluorescence, 2 h; inhibition, % at 25 µM; 47,000 tested, 0.7% active; AID 1645858
USP30 block – human USP30 deubiquitinase inhibition; Q70CQ3; purified USP30, Ub-rhodamine cleavage fluorescence; inhibition, % at 25 µM; 47,000 tested, 5.3% active
USP28 inh – blocks human USP28 ubiquitin-rhodamine cleavage; Q96RU2; 47,000 tested, 3% active; purified USP28, Ub-rhodamine cleavage fluorescence, 30 min; inhibition, % at 25 µM
USP17 inh – human USP17-like deubiquitinase inhibition | A8MUK1 | purified USP17, Ub-rhodamine cleavage fluorescence, 3 h | inhibition, % at 50 µM | 47,000 tested, 6.5% active | AID 1645855
Target sequence (A8MUK1 whole entry, looked up): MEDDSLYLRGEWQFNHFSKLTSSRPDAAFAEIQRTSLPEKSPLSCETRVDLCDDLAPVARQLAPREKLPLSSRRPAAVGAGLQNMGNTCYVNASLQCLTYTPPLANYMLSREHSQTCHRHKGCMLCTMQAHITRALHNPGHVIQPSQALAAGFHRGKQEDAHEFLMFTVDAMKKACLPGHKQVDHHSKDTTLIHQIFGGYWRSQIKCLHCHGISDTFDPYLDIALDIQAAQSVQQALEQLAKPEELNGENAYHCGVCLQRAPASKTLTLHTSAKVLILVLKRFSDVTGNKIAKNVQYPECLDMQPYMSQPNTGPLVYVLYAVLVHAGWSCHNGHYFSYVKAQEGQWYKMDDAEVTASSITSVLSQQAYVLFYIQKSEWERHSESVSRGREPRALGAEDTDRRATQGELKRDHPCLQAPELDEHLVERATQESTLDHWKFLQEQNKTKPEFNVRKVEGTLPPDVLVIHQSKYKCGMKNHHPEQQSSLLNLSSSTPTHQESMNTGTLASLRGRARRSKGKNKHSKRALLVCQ
* hit, by the source's call; i = inactive; / = no result shown. Cut-off read from the data, not from the text of the source: active = inhibition above about 30%; inactive = the rest.

SMILES	USP8 block	USP10 inh	OTUD3 inh	USP30 block	USP28 inh	USP17 inh
O=c1c2cc([N+](=O)[O-])ccc2nc(CN2CCN(c3ncccn3)CC2)n1-c1ccccc1F	-127.3	0.1	8.2	31.8*	1.6	-6.9
C=C(CCC=C(C)C)[C@H]1CC[C@]2(C)[C@@H]1CC[C@@H]1[C@@]3(C)CCC(=O)C(C)(C)[C@@H]3CC[C@]12C	10.4	15.1	19.1	31.4*	16.1	40.5*
COc1ccc(-c2nc(-c3nnn(Cc4cccc(F)c4)c3C)no2)cc1OC	-0.7	-4.9	5.4	4.5	20.7	7.3
O=C(N[C@H]1CCCc2ccccc21)c1cc(-c2ccco2)on1	32.6*	-6.4	0.6	-155.1	-0.2	46.7*
COc1ccc(NC(=O)c2cnc(C)cn2)cc1NS(=O)(=O)c1ccc(Cl)c(Cl)c1	2.3	-4.5	-42.2	-215.4	-74.5	-33.3
CC(NC(=O)c1ccc2ccccc2n1)c1ccccc1 (centres undefined)	14.6	2.9	23.2	44.0*	22.5	18.5
COc1ccc2nc(SCc3ncon3)[nH]c2c1	1.4	-1.2	-19.8	-13.9	-7.8	-13.6
CS/C=C/C(=O)O	2.0	1.8	14.3	19.5	4.8	11.7
O=C(COC(=O)C1CCCN1C(=O)C12CC3CC(CC(C3)C1)C2)c1ccc(Cl)cc1 (centres undefined)	0.1	12.5	14.1	51.2*	7.4	7.7
COc1ccc(-c2nc(Cn3c(=O)n(C(C)C)c(=O)c4ccccc43)c(C)o2)cc1	15.9	2.6	6.0	5.9	8.8	10.6
Cc1ccccc1NC(=O)C1CCCCN1S(=O)(=O)c1ccc(F)cc1 (centres undefined)	5.0	2.8	-1.4	3.1	0.1	0.2
CN(C)c1nc2cc(C(=O)N3CCCC3)sc2n1-c1ccccc1	56.8*	-5.6	1.9	5.5	4.1	12.2
Cc1cc(C)cc(Oc2nc3cc(C)nn3c3ccccc23)c1	8.5	0.3	-3.1	15.1	-4.5	-4.9
O=C(NC1CCCc2ccccc21)c1cc(=O)[nH]c2ccccc12 (centres undefined)	-0.4	3.9	-1.1	-44.1	-3.8	40.9*
CC(=O)NC(Cc1ccccc1)C(=O)NC1CCN(C(=O)Nc2ccc(Cl)cc2)CC1 (centres undefined)	-10.8	-0.7	-4.2	-10.1	-5.1	-0.9
Cc1ccc(-c2nnn(CC(=O)N(c3ccc(C4CCCCC4)cc3)C(C(=O)NC3CCCCC3)c3ccc(F)cc3)n2)o1 (centres undefined)	0.2	4.6	5.5	-17.9	-5.8	32.9*
O=C(N[C@H]1[C@H](O)[C@H](O)C[C@@H]1C1CCCCC1)C1CC1	1.0	1.1	17.7	48.8*	15.8	21.1
COc1ccccc1[C@]12C[C@H]1CN(C(=O)Nc1ccncc1)c1cccnc1C2=O	-10.0	0.0	12.9	33.9*	7.2	15.4
CS(=O)(=O)c1ccc(Cl)c(NC(=O)COC(=O)c2ccc3[nH]c4c(c3c2)CCCC4)c1	29.9	11.2	1.4	34.7*	26.0	/
O=C(Nc1cccnc1)c1c(O)c2cccc3c2n(c1=O)CCC3	0.5	-0.1	1.8	-13.1	2.0	13.3
COc1ccc(NS(=O)(=O)c2cc(C(=O)OC(C)C(=O)c3ccc(OC)cc3)ccc2F)cc1 (centres undefined)	-7.6	5.1	-2.5	-3.8	0.2	1.7
c1ccc(Cn2cc(-c3noc(-c4cccnc4)n3)nn2)cc1	7.3	3.7	-0.7	17.2	-2.8	6.8
Cc1cc2nc(Oc3cccc(Cl)c3)c3ccccc3n2n1	2.9	0.0	-5.7	-3.4	-10.9	61.9*
O=C(COC(=O)c1ccccc1Nc1ccccc1)Nc1ccc2ccccc2c1	4.8	6.3	3.2	-7.0	-6.5	-0.4
O=C(NCc1ccc(Cl)cc1)Nc1cccc2ccccc12	95.2*	3.7	7.2	34.6*	8.4	67.9*
SMILES	USP8 block	USP10 inh	OTUD3 inh	USP30 block	USP28 inh	USP17 inh
Cc1cccc(N(C)C(=O)Cn2cnc(S(=O)(=O)N3CCOCC3)c2)c1	-5.5	-4.3	-5.5	-19.9	-3.1	-6.4
Cc1ccc(-c2nnc3ccc(SCC(=O)N4CCCc5ccccc54)nn23)cc1	-4.2	-1.1	3.3	30.4*	18.0	-4.3
Clc1cccc(-n2cc(-c3noc(-c4ccncc4)n3)nn2)c1	-4.2	-1.0	-5.0	-9.2	-7.4	-31.9
O=C1C(O)=C(c2ccccc2)C2CCCN12 (centres undefined)	2.4	2.9	9.5	31.8*	-8.5	-25.8
Cc1ccc(C(=O)Nc2ccc3nccnc3c2)cc1	-0.9	0.2	6.3	29.1	58.5*	5.8
N#Cc1cc([N+](=O)[O-])ccc1NCC1COc2ccccc2O1 (centres undefined)	-1.7	3.9	-6.4	-41.2	47.0*	-8.0
c1ccc(CSc2ccc3nnc(-c4ccncc4)n3n2)nc1	-169.5	-2.7	0.8	-2.9	7.6	-22.9
O=C(CCC1CCCCC1)N1CCC2(CC1)NC(=O)N(Cc1ccc(F)cc1)C2=O	-59.6	3.2	-1.9	1.2	-3.1	/
COc1cccc(C2c3[nH]c4ccccc4c3C[C@@H]3C(=O)N(CC(O)c4ccccc4)CC(=O)N23)c1 (some centres undefined)	31.5*	21.6	-20.9	-39.9	39.9*	45.4*
O=C(O)c1c(CNCc2cccnc2)c2ccccc2n1Cc1ccc(F)cc1Cl	-20.3	-2.1	-11.2	-6.9	-2.4	9.0
Cc1ccc(NC(=O)c2cn(-c3ccc(S(=O)(=O)N4CCCC4)cn3)cn2)cc1	18.8	2.7	11.7	29.1	12.9	13.1
O=C(Nc1ccccc1-c1nc(-c2ccccn2)no1)c1cc(Cl)ccc1Cl	83.4*	15.4	2.9	59.9*	43.6*	55.6*
N#Cc1c(Cl)cccc1Oc1ccc(S(=O)(=O)N2CCC(O)CC2)cc1	-0.2	-1.1	-1.5	18.4	16.7	66.1*
CN1CCc2cc(C(CNC(=O)COc3ccc(F)cc3)N3CCCC3)ccc21 (centres undefined)	-21.1	-6.3	-16.7	-45.9	-20.9	/
CCN1CC2(CC1=O)CN(C(C)=O)CCN(C(=O)c1ccc(OC)cc1)C2 (centres undefined)	-17.8	-5.8	-7.8	-12.8	-3.0	-7.9
CCCCN1CCN(c2ccc3c(c2)CCC3)C1=O	6.0	1.6	-2.7	-1.4	7.7	3.7
Cc1nn(-c2ccc(Cl)cc2)c2[nH]c(=O)c(CNCc3ccco3)cc12	44.2*	-4.9	-61.9	-389.1	-84.7	-73.8
CCC(C)NC(=O)c1ccc(Cn2c(SCc3ccc(C)cc3)nc3ccncc32)cc1 (centres undefined)	5.2	-1.3	-3.5	-0.5	22.1	3.6
Cc1ccc(C)c(N(C)C(=O)c2nn(C)c3c2CSc2ccccc2-3)c1	13.2	6.3	15.1	39.2*	27.0	/
O=C(C1CCN(c2nccc(N3CCCC3)n2)CC1)N1CCC2(CC1)OCCO2	-30.6	-5.5	-32.0	-176.5	-39.1	-56.7
CCc1ccccc1N1CC(c2nnc(NC(=O)CCc3ccccc3)s2)CC1=O (centres undefined)	-9.9	4.7	-2.1	-7.2	-5.3	30.2*
Cc1oc(CNC(=O)Cc2ccccc2Cl)nc1C(=O)N1CCC(C)CC1	-28.7	3.1	2.0	10.6	2.5	1.6
